Bioassay records deposited in PubChem BioAssay by National Center for Advancing Translational Sciences (NCATS).
Shown are actives, neighbours in structure and some others; about 10% of the full set was active somewhere.
NPR1 antag – human Npr1 receptor antagonism. hit rate 1.6% among 76,000. P16066. Potency, µM (doses to about 46.3 µM), actives largely listed as inhibitors. HEK293 hNpr1 GloSensor cGMP, ANP-stimulated luminescence; calls by dose curve; further: nearly all actives have a fitted effect of over 60% in size
Target sequence (P16066 whole entry, looked up): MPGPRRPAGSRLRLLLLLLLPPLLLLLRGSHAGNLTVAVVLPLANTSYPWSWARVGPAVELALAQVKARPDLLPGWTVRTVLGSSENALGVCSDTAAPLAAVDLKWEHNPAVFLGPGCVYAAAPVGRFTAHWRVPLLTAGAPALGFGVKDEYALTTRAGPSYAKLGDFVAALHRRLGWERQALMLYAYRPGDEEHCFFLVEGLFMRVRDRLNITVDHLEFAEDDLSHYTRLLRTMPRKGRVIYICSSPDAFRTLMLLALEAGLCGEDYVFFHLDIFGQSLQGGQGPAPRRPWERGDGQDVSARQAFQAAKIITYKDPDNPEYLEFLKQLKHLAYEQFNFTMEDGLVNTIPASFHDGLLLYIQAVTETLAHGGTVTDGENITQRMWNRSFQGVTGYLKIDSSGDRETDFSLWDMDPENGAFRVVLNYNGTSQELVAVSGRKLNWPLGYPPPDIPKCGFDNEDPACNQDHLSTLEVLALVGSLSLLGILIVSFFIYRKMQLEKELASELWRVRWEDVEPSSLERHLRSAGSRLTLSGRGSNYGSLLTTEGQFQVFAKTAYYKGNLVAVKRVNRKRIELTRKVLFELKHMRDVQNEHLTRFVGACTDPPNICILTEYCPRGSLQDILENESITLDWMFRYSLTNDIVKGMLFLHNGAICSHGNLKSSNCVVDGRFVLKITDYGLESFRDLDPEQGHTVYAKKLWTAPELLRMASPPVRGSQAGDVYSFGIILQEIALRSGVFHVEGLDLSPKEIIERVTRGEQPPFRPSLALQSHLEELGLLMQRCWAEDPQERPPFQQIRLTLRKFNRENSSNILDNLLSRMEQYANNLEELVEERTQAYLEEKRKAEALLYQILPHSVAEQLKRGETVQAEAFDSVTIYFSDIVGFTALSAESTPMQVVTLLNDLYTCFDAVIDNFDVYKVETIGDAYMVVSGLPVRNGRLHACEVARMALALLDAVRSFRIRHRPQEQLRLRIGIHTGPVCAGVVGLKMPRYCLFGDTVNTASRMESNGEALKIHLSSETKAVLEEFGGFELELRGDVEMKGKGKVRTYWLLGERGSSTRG
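Compound pre-incubated 30 min at room temperature on GloSensor-loaded HEK293 cells stably carrying hNpr1 and the pGS-40F cGMP biosensor. Stimulation uses hNppA at 0.1 nM final; luminescence is taken at baseline and 20 min post-agonist.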
GPT2 inhibitor – blocks human glutamate pyruvate transaminase 2; Recombinant GPT2, coupled pyruvate oxidase/HRP Amplex Red fluorescence; Potency, µM (top dose mostly 57.7 µM), actives largely listed as inhibitors; hit rate 0.25% among 100,000; AID 1671188; further: nearly all actives have a fitted effect of over 60% in size
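Recombinant GPT2 (10ng/uL) with 250uM a-KG and 2mM L-alanine, 30 min at room temperature, in HEPES pH 7.5 buffer. Pyruvate detected by pyruvate oxidase/HRP/Amplex Red fluorescence after 30 min in the dark; AOA (50uM) as positive control.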
Luciferase inh – blocks purified firefly luciferase enzyme activity. purified P. pyralis luciferase, luminescence, biochemical. Potency, µM (series often up to 115 µM), actives largely listed as inhibitors. hit rate 2.5% among 76,000; further: nearly all actives have a fitted effect of over 65% in size
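Purified P. pyralis luciferase (10nM final) in 50mM Tris acetate pH 7.5, 10mM Mg acetate, 0.01% Tween-20, 0.05% BSA with 10uM D-luciferin and 10uM ATP. Compounds titrated qHTS. Luminescence imaged on CCD.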
HEK293 tox – HEK 293 cell cytotoxicity; HEK 293 viability, ATP luminescence (CellTiter-Glo), 48-72 h; AID 1345083; hit rate 6.6% among 94,000; Potency, µM (titrated, usually from 115 µM), most hits filed as inhibitors; further: nearly all actives have a fitted effect of over 60% in size
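Cells seeded first (HEK 293, 250 cells/well), then compound added by pintool. Incubation ran 48 or 72 hr at 37 degree Celsius. CellTiter-Glo was added and luminescence imaged after 10 min at room temperature.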
NIH3T3 tox – NIH 3T3 cell cytotoxicity | NIH 3T3 viability, CellTiter-Glo ATP luminescence, 48-72 h | Potency, µM (series often up to 96.7 µM), hits mostly inhibitors | hit rate 4.3% among 94,000 | AID 1345082; further: nearly all actives have a fitted effect of over 55% in size
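First NIH 3T3 cells are plated at 400 cells/well; next compound is pinned in; then plates incubate 48 or 72 hr at 37 °C; finally CellTiter-Glo is added and luminescence read after 10 min.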
Of the large screens only hits and unclear results are named; the others gave an inactive call; ! = not active in a repeat. Unless noted, the call rests on the fitted dose curve; in most records, active means well fitted curve in the direction sought with a large enough effect; inconclusive means small, poorly fitted or top-dose-only effect, or another doubt; inactive means no such curve, though single readings can be large; an effect the other way counts as inactive or inconclusive.

COCCOC1CCOC2(CCN(C(=O)Cc3cccc(C)c3)CC2)C1 (stereo not given)	none
Cc1cc(-c2cc3c(cn2)CN(Cc2ccccc2F)CCN3)ccn1	Luciferase inh 25µM, HEK293 tox 71µM, NIH3T3 tox inconclusive
Cc1cc(C(=O)Nc2ccc([C@@H](O)[C@H]3COCC(=O)N3CC(C)C)cc2)n(C)n1	HEK293 tox inconclusive
CN1C[C@H](C(=O)Nc2ccccc2)C[C@H]1c1cccc(C(F)(F)F)c1	HEK293 tox 79µM, NIH3T3 tox 45µM
O=C(Nc1cc(-c2cccnc2)nn1-c1ccccc1)c1ccccc1	HEK293 tox inconclusive (no result: NPR1 antag, Luciferase inh)
CCCN1CCCC2(Cc3ccccc3CN(C(=O)c3c(C)noc3C)C2)C1 (stereo not given)	none (no result: NPR1 antag, Luciferase inh)
Cn1ccc(C(=O)N2CCC3(CC2)OC(=O)N(Cc2ccccc2)C3(C)c2ccccc2)n1 (stereo not given)	NIH3T3 tox 35µM
COCCN1C(=O)c2ccccc2C(C(=O)NCCCc2ccccc2)C12CCCC2 (stereo not given)	HEK293 tox inconclusive
CNC(=O)c1cc2cc(-c3c(C)noc3C)nc(-c3ccccc3C)c2o1	HEK293 tox inconclusive, NIH3T3 tox 11.2µM
CN(C)Cc1nnc(C2CC(NC(=O)c3ccc4scnc4c3)C2)n1C (stereo not given)	GPT2 inhibitor 5.62µM!
CC1(c2ccccc2)N(Cc2cccnc2)C(=O)OC12CCN(Cc1ccccc1O)CC2 (stereo not given)	HEK293 tox inconclusive
O=C1c2c(nc(COc3ccc(F)cc3F)n2Cc2ccccc2)NCCN1CCOc1ccccc1	NPR1 antag inconclusive, HEK293 tox 45µM, NIH3T3 tox inconclusive
COc1ccc(CC(=O)NC2CCCc3c2[nH]c2ccccc32)cc1OC (stereo not given)	NPR1 antag inconclusive, HEK293 tox 35µM, NIH3T3 tox inconclusive
CN1c2cc(C(=O)Nc3cccc(C#N)c3)ccc2C(=O)N2CCCCCC21 (stereo not given)	Luciferase inh 28µM, HEK293 tox inconclusive, NIH3T3 tox inconclusive
COc1cccc(-c2c(C(=O)NCc3cccs3)nc3sccn23)c1	HEK293 tox inconclusive, NIH3T3 tox inconclusive (no result: NPR1 antag, Luciferase inh)
Cc1ccc(C(=O)N2CCC(n3cnnc3-c3ccccc3)CC2)cc1C	none (no result: NPR1 antag, Luciferase inh)
Cc1nn(-c2ccccc2[N+](=O)[O-])c(C)c1[C@@H]1C=C[C@@H](NCc2ccc(F)cc2)C1	Luciferase inh inconclusive, HEK293 tox 100µM, NIH3T3 tox 89µM
COc1cccc(NC(=O)Cn2c(C)ccc(NS(=O)(=O)c3ccccc3)c2=O)c1	GPT2 inhibitor inconclusive
COc1cccc(NC(=O)N2CCCC3(C2)Nc2cccnc2NC3=NC2CCCC2)c1 (stereo not given)	HEK293 tox inconclusive, NIH3T3 tox inconclusive
Cc1nn(-c2ccccc2)c2c1C(C)N(CC1CN(Cc3ccc(C(F)(F)F)cc3)C1)C2=O (stereo not given)	HEK293 tox 32µM, NIH3T3 tox 40µM (no result: NPR1 antag, GPT2 inhibitor, Luciferase inh)
COCCNc1ccc(-c2noc([C@@H]3CCCN3Cc3ccncc3)n2)cn1	HEK293 tox inconclusive, NIH3T3 tox inconclusive
Cn1cccc1C(=O)N1CCN(c2cc(-c3ccc(Cl)cc3)[nH]n2)CC1	HEK293 tox inconclusive, NIH3T3 tox inconclusive
O=C(c1cccs1)N1CCC[C@H]1c1nc(-c2ccccc2)no1	HEK293 tox inconclusive
Cc1cc(CNC(=O)c2ccncc2)c2[nH]c(-c3ccccc3)c(C)c2c1	NPR1 antag 11µM, Luciferase inh inconclusive, HEK293 tox 14µM, NIH3T3 tox 32µM
CC(=O)N1CC(CN2C(=O)c3c(c(C)nn3-c3ccccc3)C2C)C1 (stereo not given)	HEK293 tox inconclusive (no result: NPR1 antag, GPT2 inhibitor, Luciferase inh)
CCc1nn(-c2ccc(OC)cc2)c(Oc2ccccc2F)c1CCC(=O)N(CC)CC	HEK293 tox inconclusive, NIH3T3 tox 45µM
C[C@@H]1CN(C(=O)Cc2cccnc2)C[C@H]1c1nc(-c2ccncc2)no1	none
O=C(Nc1ccc2ncnc(N3CCCCC3)c2c1)c1cncc(Br)c1	HEK293 tox inconclusive
O=C(NCCc1ccccc1)c1nc2cccnc2n(CCc2ccccc2)c1=O	HEK293 tox inconclusive (no result: NPR1 antag, Luciferase inh)
Fc1ccc2c(c1)nc1n2[C@@H](CNC2CCC2)COC1	HEK293 tox inconclusive, NIH3T3 tox 71µM
COc1ccc(N2CCN(c3nc(C(=O)N4CCC(C)CC4)cs3)CC2)cc1	NPR1 antag inconclusive, Luciferase inh inconclusive, HEK293 tox 40µM, NIH3T3 tox 40µM
Cc1nn(-c2ccccc2)c2c1C(C(C)C)N(C1CCCN(C(=O)Cc3cccc(Cl)c3)C1)C2=O (stereo not given)	HEK293 tox 28µM, NIH3T3 tox inconclusive (no result: NPR1 antag, GPT2 inhibitor, Luciferase inh)
COc1ccc(CNCc2ccc(C)s2)cc1OCC(O)CN1CCCCC1 (stereo not given)	HEK293 tox 79µM, NIH3T3 tox inconclusive
O=c1[nH]c(C2CCCN(Cc3ccccc3)C2)nn1-c1ccccc1 (stereo not given)	HEK293 tox 100µM, NIH3T3 tox 89µM
COc1ccc(-c2cc(N3CCCC(NC(=O)c4ccc(OC)c(F)c4)C3)n[nH]2)cc1 (stereo not given)	GPT2 inhibitor inconclusive, Luciferase inh inconclusive, HEK293 tox 40µM, NIH3T3 tox inconclusive
COC(=O)c1ccc(CN2C(=O)[C@@H]3C[C@@H](O)CN3C3(CN(Cc4ccc(OC)c5ccccc45)C3)C2=O)cc1	HEK293 tox inconclusive, NIH3T3 tox 79µM
COc1ccc(F)cc1-c1cccc(C(=O)NCCN[S+](=O)([O-])c2ccccc2)c1	HEK293 tox inconclusive, NIH3T3 tox inconclusive (no result: NPR1 antag, Luciferase inh)
Cc1ccc2c(C)c(C(=O)N(C)CCOc3ccccc3)oc2c1C	GPT2 inhibitor inconclusive, Luciferase inh 39.8µM, HEK293 tox inconclusive
Cc1ccc(-c2noc([C@@H]3C[C@H](NS(=O)(=O)c4ccc(Cl)cc4)CN3C)n2)cc1	NPR1 antag inconclusive, Luciferase inh 22µM, HEK293 tox 79µM, NIH3T3 tox inconclusive
Cc1nn(-c2ccccc2)c2c1C(C)N(C1CCCN([S+](C)(=O)[O-])C1)C2=O (stereo not given)	NIH3T3 tox inconclusive (no result: NPR1 antag, GPT2 inhibitor, Luciferase inh)
O=C(c1ccc(-c2ccc(N3CCCCC3)nc2)cc1)N1CCCC1	NPR1 antag inconclusive, Luciferase inh 28µM, HEK293 tox inconclusive, NIH3T3 tox 40µM
COc1ccc2nc3n(c2c1)[C@@H](CNC(=O)c1ccc(C#N)cc1)COC3	NIH3T3 tox 89.1µM
COc1ccc(Nc2ccc3nnc(-c4ccccn4)n3n2)cc1	HEK293 tox 70.8µM, NIH3T3 tox inconclusive
c1ccc2c(c1)COC1(CCNC1)CN2CC1CCCC1 (stereo not given)	HEK293 tox 50.1µM, NIH3T3 tox 35.5µM (no result: NPR1 antag, Luciferase inh)
CC1=NS(=O)(=O)N(C)C=C1C(=O)OCc1nc(C)no1	none
COc1ccc(Nc2ccnc(N3CCC(NC(=O)C4CC4)CC3)n2)cc1	HEK293 tox inconclusive (no result: NPR1 antag, Luciferase inh)
